# Laboratory results from PubChem BioAssay (NCI).
# Where “and” joins values, the source holds several entries; their conditions need not be identical. Equal entries are not always repeated. The panel holds about 83,000 compounds, 20% with a hit somewhere; the sample as a whole holds those more often.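 A percent growth of 40 corresponds to 60% growth inhibition; 0 means no net growth; -100 means all cells died. Active threshold: below 10.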 Calls of active or inactive are those of the source.
# Assays:
# Test in all cases: NCI-60 one-dose screen, 48 h (100 = growth as untreated, 0 = no growth, -100 = all killed)
# Details in all cases: 10 µM unless noted
# [1] = system: NCI-H23 lung
# [2] = system: NCI-H226 lung
# [3] = system: NCI-H322M lung
# [4] = system: HOP-62 NSCLC
# [5] = system: NCI-H460 lung
# [6] = system: HOP-92 NSCLC
# [7] = system: NCI-H522 lung
# [8] = system: A549/ATCC NSCLC
# [9] = system: 786-0 renal
# [10] = system: COLO 205 colon
Structure (SMILES),growth [1],growth [2],growth [3],growth [4],growth [5],growth [6],growth [7],growth [8],growth [9],growth [10]
COc1ccc2c(O)c(/C=C3\N=Nc4nc(C)ccc43)oc2c1CC1CCNCC1,67.2% (inactive),57.5% (inactive),80.8% (inactive),64.3% (inactive),79.3% (inactive),39.2% (inactive),43.4% (inactive),68.2% (inactive),54.1% (inactive),78.4% (inactive)
O=C(NNc1ccccc1)C1CCCN1 (stereo not given),98.8% (inactive),80.9% (inactive),86% (inactive),76.7% (inactive),99.1% (inactive),108% (inactive),52.2% (inactive),75.9% (inactive),89.2% (inactive),103% (inactive)
COc1ccc(-c2cc(=O)c3c(O)cc(O)cc3o2)cc1,96.3% (inactive) and 100% (inactive),106% (inactive),109% (inactive) and 103% (inactive),113% (inactive) and 114% (inactive),104% (inactive) and 97.2% (inactive),95.4% (inactive) and 75% (inactive),83.2% (inactive) and 77.9% (inactive),97.1% (inactive) and 94.8% (inactive),107% (inactive),101% (inactive)
Cn1cc(C2=C(c3cccc4ccccc34)C(=O)NC2=O)c2cc(Br)ccc21,93.5% (inactive),103% (inactive),100% (inactive),111% (inactive),104% (inactive),171% (inactive),99.8% (inactive),91.3% (inactive),84.7% (inactive),92% (inactive)
NCCOCCOc1ccccc1,97.2% (inactive),103% (inactive),96.1% (inactive),109% (inactive),103% (inactive),64.8% (inactive),93.1% (inactive),104% (inactive),100% (inactive),113% (inactive)
CCN1C(=O)N(c2ccccc2)C2NC(=S)N(/N=C/C=C/c3ccccc3)C21 (stereo not given),21.1% (inactive),2.92% (active),50.4% (inactive),37.9% (inactive),8.06% (active),28.8% (inactive),14.8% (inactive),24.9% (inactive),37.2% (inactive),-8.16% (active)
O=S(=O)(Nc1ccc(F)cc1)c1ccc(-c2cnc(C3CC3)o2)cc1,42% (inactive),63.9% (inactive),52.8% (inactive),34.7% (inactive),15.8% (inactive),50.5% (inactive),0.0519% (active),37.8% (inactive),38.5% (inactive),20.2% (inactive)
C=C(c1ccc(C(=O)O)cc1)c1cc2c(cc1C)C(C)(C)CCC2(C)C,81.7% (inactive) and 81.9% (inactive),76% (inactive) and 86.3% (inactive),72% (inactive),79.7% (inactive) and 67.3% (inactive),83.4% (inactive) and 79% (inactive),68.4% (inactive),52.4% (inactive) and 61.4% (inactive),52.1% (inactive) and 31.2% (inactive),79.1% (inactive) and 80.1% (inactive),135% (inactive) and 118% (inactive)
Cc1ccc(NC(=O)N/C(N)=N/c2nc(=O)c3ccccc3s2)cc1,94.1% (inactive),91.3% (inactive),93.9% (inactive),91.7% (inactive),88.8% (inactive),86.4% (inactive),95.3% (inactive),103% (inactive),98.6% (inactive),103% (inactive)
CN1C(=O)N(C)C2(c3ccccc3)N(CC(=O)Nc3ccccc3O)C(=O)NC12c1ccccc1 (stereo not given),101% (inactive),90.7% (inactive),100% (inactive),102% (inactive),106% (inactive),107% (inactive),86.2% (inactive),109% (inactive),103% (inactive),110% (inactive)
Nc1nc(CSc2n[nH]c(N)n2)nc(Nc2ccccc2)n1,102% (inactive),101% (inactive),97.8% (inactive),106% (inactive),103% (inactive),95.4% (inactive),93.4% (inactive),102% (inactive),96% (inactive),109% (inactive)
OCCN1CCN(CC/C=C2\c3ccccc3Sc3ccc(Cl)cc32)CC1,50.7% (inactive) and 82.9% (inactive),88.2% (inactive) and 110% (inactive),83.1% (inactive),-34.7% (active) and -66.1% (active),2.77% (active) and -25% (active),10.9% (inactive) and -12.9% (active),37.9% (inactive) and 13.3% (inactive),60% (inactive) and 38.2% (inactive),38.6% (inactive),-75.6% (active) and -87.3% (active)
COc1cccc(C2C(C#N)=C(N)Oc3cc(OCCCCCC[P+](c4ccccc4)(c4ccccc4)c4ccccc4)ccc32)c1 (stereo not given),-23.1% (active),7.81% (active),6.6% (active),-39% (active),-44.4% (active),-51.7% (active),-10.7% (active),10.2% (inactive),-46.3% (active),-62.5% (active)
